High-throughput results from PubChem.
In the library only some 19% were active in any assay of this set; here they are far more common.
HT1080 IDH1KD tx = qHTS for induction of synthetic lethality in tumor cells producing 2HG: qHTS for the HT-1080-IDH1KD cell line | AID 686971, 2013 | 360,000 compounds, 2% hits | Potency, µM (highest dose often 46.1 µM), actives largely listed as cytotoxic | HT-1080 IDH1 knockdown viability, ATP luminescence, 48 h
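In this qHTS, HT-1080 cells depleted of IDH1 are exposed for 48 h at 37 °C to compound titrations. Toxicity is scored from CellTiter-Glo luminescence, with DMSO as full viability and medium alone as none.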
DT40 TDP1 CPT = qHTS for Inhibitors of human tyrosyl-DNA phosphodiesterase 1 (TDP1): qHTS in cells in presence of CPT; chicken DT40 Tdp1-/-;hTDP1 cells + 20 nM CPT, ATP luminescence, 48 h; Potency, µM (highest dose often 46.2 µM), usual class: inhibitors; 420,000 compounds, 12% hits; AID 686979, 2013; further: nearly all actives have a fitted effect of over 55% in size
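Chicken DT40 Tdp1-/- cells stably complemented with human TDP1 were seeded at 400 cells/well in medium containing 20 nM camptothecin, exposed to pin-transferred compounds, and grown at 37 °C for at least 48 hr. Viability was read as ATP luminescence.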
KB-3-1 tox = qHTS assay for MDR1-selective chemotherapeutics: Primary screen using the parental adenocarcinoma cell KB-3-1 | KB-3-1 viability, CellTiter-Glo ATP luminescence, 72 h | Potency, µM (top dose mostly 46.1 µM), hits mostly cytotoxic | 400,000 compounds, 1.4% hits | AID 1347075, 2019; further: nearly all actives have a fitted effect of over 60% in size
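72 h, 37 °C compound treatment of KB-3-1 parental cells; CellTiter-Glo added, 10 min, luminescence read. Data corrected against DMSO-only plates and normalized before curve fitting.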
DT40 TDP1 no CPT = qHTS for Inhibitors of human tyrosyl-DNA phosphodiesterase 1 (TDP1): qHTS in cells in absence of CPT; DT40 Tdp1-/- hTDP1 cells, no CPT, ATP luminescence, 48 h; Potency, µM (top dose mostly 46.2 µM), usual class: inhibitors; 420,000 compounds, 15% hits; further: nearly all actives have a fitted effect of over 55% in size
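Cells were dispensed at 400 per well, compounds added by pin tool, plates incubated ≥48 hr at 37 °C, then CellTiter-Glo added for 30 min at room temperature before luminescence reading. Line: DT40 Tdp1-/- complemented with hTDP1; camptothecin omitted.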
KB-V1 cytotox = qHTS assay for MDR1-selective chemotherapeutics: Primary screen using the drug-selected MDR subline cells KB-V1. KB-V1 MDR cells viability, CellTiter-Glo, 72 h. Potency, µM (doses to about 46.1 µM), most hits filed as cytotoxic. 400,000 compounds, 3.4% hits. AID 1347076, 2019; further: nearly all actives have a fitted effect of over 60% in size
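qHTS viability screen in drug-selected KB-V1 MDR cells: 72 h compound treatment at 37 degrees C, ATP luminescence end point.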
HT1080NT lethal = qHTS for induction of synthetic lethality in tumor cells producing 2HG: qHTS for the HT-1080-NT fibrosarcoma cell line; Potency, µM (doses to about 46.1 µM), usual class: cytotoxic; 360,000 compounds, 1.6% hits; HT-1080-NT fibrosarcoma viability, CellTiter-Glo ATP luminescence, 48 h;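 further: NT is the 2HG producing partner of a matched IDH1 knockdown line; nearly all actives have a fitted effect of over 55% in size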
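HT-1080-NT; 750 cells/well; 5% FBS RPMI; 48 h compound, 37 degrees C; CellTiter-Glo luminescence; curve fitting and curve-class assignment.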
A number is an active result; n = inactive; u = inconclusive; x = no result given; ! = not confirmed by another sample; [ ] = remark or other dose. The call rests on the fitted dose curve; in most records, active means well fitted curve in the direction sought with a large enough effect; inconclusive means small, poorly fitted or top-dose-only effect, or another doubt; inactive means no such curve, though single readings can be large; an effect the other way counts as inactive or inconclusive.

SMILES	HT1080 IDH1KD tx	DT40 TDP1 CPT	KB-3-1 tox	DT40 TDP1 no CPT	KB-V1 cytotox	HT1080NT lethal
CC(=O)/C(N=Nc1ccc(SC(F)F)cc1)=C(\C)O	n	n	n	n	n	n
O=C1C=C(c2cccc(Cl)c2O)C[C@@H](c2ccc(Cl)cc2)C1	n	u	n	u	n	n
CCN1CCN(C(C)C(=O)NC2CCCCC2)CC1 (centres undefined)	n	n	n	n	n	n
COc1ccc(-n2c(N)c(C(=O)NCc3ccco3)c3nc4ccccc4nc32)c(OC)c1	n	23.1µM	n	u	n	n
C[C@H]1CN([C@@H](C)CO)C(=O)c2cc(NC(=O)c3ccncc3)ccc2O[C@H]1CN(C)Cc1ccc(C(=O)O)cc1	n	n	n	n	n	n
CCCC(=O)Nc1cccc(-c2nc3ncccc3o2)c1	x	n	n	n	n	x
Cc1onc(-c2ccccc2)c1C(=O)NC(=S)NNC(=O)c1cc(-c2ccc(F)cc2)n[nH]1	u	u	u	21µM	u	u
CCn1c(Cc2ccccc2)nnc1SCC(=O)Nc1ccccc1O	n	n	n	n	n	n
CC(C)C(N)C(=O)NC(Cc1c[nH]c2ccccc12)C(=O)O (centres undefined)	x	n	x	n	x	x
COC(=O)N1CCCCC1c1cc(C(=O)Nc2ccc3c(c2)OCO3)no1 (centres undefined)	n	n	n	n	n	n
Cc1ccc(N2CC(C(=O)NCCS(=O)(=O)N3CCN(c4ccccc4F)CC3)CC2=O)cc1 (centres undefined)	n	15µM!	n	u	n	n
COc1cc(NC(=O)Cc2cccs2)cc(OC)c1	n	u	n	18µM	n	n
Cc1cccc(Nc2nc(C)cc(C)n2)c1	n	n	n	n	n	n
COc1cc(/C=C/C(=O)NCCc2ccc(S(N)(=O)=O)cc2)ccc1OCC#N	n	18.4µM	n	n	n	n
CN(C)CCOc1ccccc1Cc1ccccc1 (tested in a mixture with another compound)	x	n	x	n	x	x
CCOC(=O)Nc1ccc2c(CNC(C)c3ccccc3OC)cc(=O)oc2c1 (centres undefined)	n	u	n	23.1µM	n	n
Cn1cc(C(=O)NCCc2ccccc2)c(=O)c2cc(S(=O)(=O)N3CCCCC3)ccc21	x	n	u	n	n	x
CCc1ccccc1NC(=O)CN1CCN(CC(=O)Nc2ccc(-c3ccccc3)cc2)CC1	n	u	n	16.4µM	u	n
CC1(C(=O)Nc2ccc3c(c2)OCO3)Cc2c(-c3ccccc3)ccnc2O1 (centres undefined)	u	u	u	u	u	n
O=C(OCc1cn(Cc2ccccc2)nn1)c1ccccc1	n	n	n	n	n	n
CCOC(=O)[C@]12CCC=C1N(CCC1=CCCCC1)C(=O)[C@H](CC(=O)N1CCOCC1)C2	n	u	n	u	n	n
CCCOc1ccc(-c2nc(N3CCN(C)CC3)c3ccccc3n2)cc1	u	23µM	n	u	n	u
CN(C)c1ccc(/C=C/C(=O)c2cccc(Br)c2)cc1	u	14.6µM	n	20.6µM	u	n
COc1ccc2c(c1)-c1nc(NC(=O)c3cc(OC)c(OC)c(OC)c3)sc1CC2	x	u	x	18.4µM	x	x
COc1cc(C(CC(=O)Nc2ccc(F)cc2F)N2Cc3ccccc3C2=O)cc(OC)c1OC (centres undefined)	x	u	n	u	n	x
COc1ccc(NC(=O)c2ccco2)cc1NC(=O)c1cccs1	n	n	n	n	8.2µM	n
CCOC(=O)c1cc2c(=O)n3ccccc3nc2n(CC2CCCO2)c1=NC(=O)c1cc(C)cc(C)c1 (centres undefined)	x	0.16µM	u	0.037µM	u	x
